# Screening data from PubChem BioAssay.
# This is one part of a sample in which hits are shown more often than they occur.
# GIRK2 act – Activates human GIRK2-containing potassium channels; P48051; HEK293 GIRK2/NPY4 cells, thallium flux fluorescence; activation (% efficacy), % for hits at 37.5 µM; 34,000 tested, under 10 active; AID 1259324;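 active = primary screen hit, no activity in plain HEK293 cells, and in GIRK2-only cells above 5% efficacy rising with concentration; inactive = the rest, including fluorescent compounds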;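 also: efficacy is normalized control-subtracted fluorescence 15 s after thallium addition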
# Target sequence (P48051 whole entry, looked up): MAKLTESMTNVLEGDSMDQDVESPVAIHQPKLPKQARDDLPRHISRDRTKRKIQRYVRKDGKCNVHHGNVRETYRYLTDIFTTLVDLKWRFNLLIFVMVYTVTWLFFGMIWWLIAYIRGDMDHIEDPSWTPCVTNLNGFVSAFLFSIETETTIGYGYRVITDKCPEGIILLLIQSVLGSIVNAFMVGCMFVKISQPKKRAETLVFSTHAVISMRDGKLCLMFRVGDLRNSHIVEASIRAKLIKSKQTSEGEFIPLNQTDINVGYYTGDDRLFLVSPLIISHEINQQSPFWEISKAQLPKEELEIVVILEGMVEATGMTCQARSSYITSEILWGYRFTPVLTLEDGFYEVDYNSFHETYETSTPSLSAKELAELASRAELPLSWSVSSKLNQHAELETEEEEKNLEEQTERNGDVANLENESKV
# AMPAR-TARP mod – modulators of AMPA receptor GluA2-stargazin complexes; O88602+P19491; 40,000 tested, 3.5% active; HEK293 GluA2+stargazin, membrane potential dye (FDSS), glutamate EC50; hits were called plate by plate, in both directions; calls only at 30 µM;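 active = any of four per-well response measures lying three or more SD from its plate-wide compound average, in either direction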
# * hit, by the source's call; i = inactive; . = no result given; + = active, no number.
SMILES,GIRK2 act,AMPAR-TARP mod
O=C(NCCCN1CCOCC1)C(=O)Nc1ccc(F)c([N+](=O)[O-])c1,i,+
N#C/C(=C\c1cccnc1)c1nc2ccccc2s1,.,+
Cc1ccc(S(=O)(=O)Nc2ccc(CC(=O)NC(C)(C)CO)cc2)cc1C,i,i
COc1ccc(S(=O)(=O)N2CCC(C(=O)Nc3nnc(-c4ccc(C)c(C)c4)o3)CC2)cc1,i,i
COc1ccc2c(c1)O/C(=C\c1ccccc1Cl)C2=O,.,i
O=C(Cc1ccc(F)cc1)Nc1cc(-c2cccs2)nn1CCO,i,i
Cc1ccc(Nc2cc(C)nc(N3CCN(C(=O)COc4ncccn4)CC3)n2)cc1,i,+
CCCCn1c(NCCCN2CCOCC2)nc2c1c(=O)[nH]c(=O)n2C,i,i
COCCn1c(=O)c2c(nc(-n3nc(C)cc3C)n2C)n(C)c1=O,.,+
O=C(Nc1sc2c(c1C(=O)O)CCC2)c1cccc(Cl)c1,.,+
CC(C)c1ccc(OCC(=O)Nc2ccc(N3CCOCC3)cc2)cc1,.,i
CCCCCn1c(C)c(C)n2c3c(=O)n(C)c(=O)n(C)c3nc12,i,i
COc1ccc(-n2nnc3c(N4CCN(C(=O)c5cccc6ccccc56)CC4)ncnc32)cc1,.,+
COc1cc(C(=O)Nc2nnc(-c3cc(C)n(C)n3)o2)cc(OC)c1OC,i,+
COc1cccc(COC(=O)c2nnn(-c3ccc(C)cc3)c2C)c1,.,+
Cc1ccc(C)c(Sc2cc(N3CCC(C(=O)NCC4CCCO4)CC3)ncn2)c1 (configuration not stated),i,+
CCc1nnc(NS(=O)(=O)c2ccc(NC(=O)c3ccc(Cc4ccccc4)cc3)cc2)s1,.,i
CC(=O)N1CCc2ccc(NC(=O)c3ccc(F)c(F)c3)cc21,i,i
Cn1ccnc1N1CCN(CC(=O)NC2CCCC2)CC1,i,.
CSc1ccccc1NC(=O)CCc1csc(NC(=O)c2cccs2)n1,i,i
O=S(=O)(NCCN1CCOC(c2ccccc2)C1)c1ccc(F)c(Cl)c1 (configuration not stated),i,.
CCOc1ccc(-c2ccc(N3CCN(C(=O)c4ccc5ccccc5n4)CC3)nn2)cc1,i,i
COc1ccc(OCC(=O)Nc2cc(C3CC3)nn2-c2nc(C(C)C)cc(=O)[nH]2)cc1,i,i
COc1ccc(NC(=O)CSC2=NC(C)(C)N=C2c2ccccc2)cc1OC,i,i
O=C(/C=C/c1ccc([N+](=O)[O-])cc1)N(CCN1CCOCC1)c1nc2ccccc2s1,.,i
SMILES,GIRK2 act,AMPAR-TARP mod
CCOc1ccccc1NC(=O)Cn1cc(-c2ccccc2)c2ncn(CCOC)c(=O)c21,i,i
Cc1nc(NC(=O)c2ccc(S(=O)(=O)N(C)Cc3ccccc3)cc2)sc1C,i,i
CS(=O)(=O)c1ccc2nc(N(CCc3cccs3)C(=O)c3nc4ccccc4s3)sc2c1,i,i
Cc1ccc(S(=O)(=O)/C(C#N)=C/N2CCN(Cc3ccc4c(c3)OCO4)CC2)cc1C,i,i
Cc1ccc(C)c(N2CCN(c3ccc(S(=O)(=O)c4ccccc4)nn3)CC2)c1,i,+
CCOc1ccc2ccccc2c1C(=O)NCC(O)Cc1ccccc1 (configuration not stated),i,+
Cc1nc2ccccn2c1C(=O)NCC1CCN(S(=O)(=O)C2CC2)CC1,i,i
Cc1ccc(-c2ccc(N3CCN(C(=O)C4CC4)CC3)nn2)cc1,i,i
O=C(c1cccs1)N(C(=O)N1CCCCC1)c1ccc(Cl)cc1,.,+
O=c1ccc(-c2cccnc2)nn1CCNS(=O)(=O)c1cc(Cl)ccc1Cl,i,.
O=C(Nc1nnc(-c2ccco2)o1)C1CCN(S(=O)(=O)c2ccc(Cl)cc2)CC1,i,i
Cc1cccc(CC(=O)Nc2ccc3c(c2)CC(=O)N3C)c1,.,i
COc1ccccc1CNC(=O)C(=O)NCCC1CCCCN1S(=O)(=O)c1ccccc1 (configuration not stated),.,+
CCCC(=O)N(CCN1CCOCC1)c1nc2cc(OC)ccc2s1,i,+
CC(=O)Nc1ccc(S(=O)(=O)NCCc2ccc(N(C)C)cc2)cc1,.,i
Cn1c(=O)c2cc(C(=O)NCCN3CCOCC3)sc2n(C)c1=O,i,+
Cc1cc(NC(=O)CSc2nc(=O)n(N3CCN(C)CC3)c3c2CCC3)no1,i,+
Cc1ccsc1-c1nnc(CC(=O)NC(C)c2ccccc2)o1 (configuration not stated),i,.
COC(=O)c1c(NC(=O)c2ccno2)sc2c1CCN(Cc1ccccc1)C2,i,.
CC(C)(C)c1ccc(C(=O)N2CCC3(CC2)CC(=O)c2ccccc2O3)cc1,.,i
